Assay outcomes deposited in PubChem by National Center for Advancing Translational Sciences (NCATS).
HCMV antiviral: qHTS Assay for inhibitors of the human cytomegalovirus (HCMV); hit rate 4.5% among 410,000; activity change, negative = inhibition, % at 57.5 µM; HFF cells, HCMV-luciferase reporter, 72 h; hits give low values; in the data active = activity change below about -60%; inconclusive = no clear call, values can overlap the other calls; inactive = above about -39%
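Steps: HFFs plated, 16 h 37C; compounds added; HCMV-luciferase added to MOI 1 PFU/cell; 72 h 37C; OneGlo reagent, 5 min room temperature; luminescence read, normalized to controls.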
Vaccinia Venus: qHTS for Stage-Specific Inhibitors of Vaccinia Orthopoxvirus: Venus Reporter Primary qHTS; Vaccinia virus Venus reporter expression, fluorescence; Potency, µM (series often up to 36.5 µM), for the others: at the highest dose activity change, negative = inhibition, usual class: inhibitors; hit rate 0.46% among 330,000; AID 720580, 2013; calls by dose curve; tested in A549 cells; note: potency is the fitted concentration of half-maximal effect; nearly all actives have a fitted effect of over 30% in size
Vaccinia mCherry: qHTS for Stage-Specific Inhibitors of Vaccinia Orthopoxvirus: mCherry Reporter Primary qHTS; Vaccinia virus mCherry reporter infection, fluorescence; Potency, µM (doses to about 36.5 µM), for inactives: top-dose activity change, negative = inhibition, most hits filed as inhibitors; hit rate 0.63% among 310,000; calls by dose curve; tested in A549 cells; note: potency is the fitted concentration of half-maximal effect; nearly all actives have a fitted effect of over 35% in size
MARV entry inh: qHTS for inhibitors of binding or entry into cells for Marburg Virus | Marburg virus pseudotyped entry inhibition, cell reporter | Potency, µM (series often up to 37.8 µM), for the others: at the highest dose activity change, negative = inhibition, most hits filed as inhibitors | hit rate 1.8% among 300,000; calls by dose curve; tested in HEK293 cells; note: potency is the fitted concentration of half-maximal effect
LASV entry inh: qHTS for Inhibitors of binding or entry into cells for Lassa Virus; hit rate 1.2% among 300,000; AID 540256, 2011; Lassa virus pseudotype entry inhibition, cell reporter; Potency, µM (titrated, usually from 37.9 µM), for the others: top-dose activity change, negative = inhibition, most hits filed as inhibitors; calls by dose curve; tested in HEK293 cells; note: potency is the fitted concentration of half-maximal effect; nearly all actives have a fitted effect of over 50% in size
HCV inh: qHTS Assay for Inhibitors of Hepatitis C Virus (HCV) | Huh7.5.1 HCVcc-Cre infection, luciferase reporter, 44 h | Potency, µM (top dose mostly 41.8 µM), without a hit: top-dose activity change, negative = inhibition, actives largely listed as inhibitors | hit rate 3.4% among 340,000; active = well fitted inhibition curve with a large enough effect; inconclusive = small, poorly fitted or top-dose-only effect, or another doubt; inactive = no such curve, though single readings can be large or run the other way; note: potency is the fitted concentration of half-maximal effect
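Infectious HCVcc-Cre (~0.5 moi) was added to cells just after compound, with cells seeded 4 h earlier at 1,000 per well. Luciferase activity after 44 h culture reported infection; substrate was incubated 15 min at room temperature before reading.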
Active calls of the source: *; i = inactive; ? = inconclusive; nt = no result shown; [ ] = remark or other dose. Only some compounds are listed: those with a hit (about 7.8% of all), similar ones and a draw of the others. % is set by controls: 0 for no effect and ±100 for the full control effect.

SMILES | HCMV antiviral | Vaccinia Venus | Vaccinia mCherry | MARV entry inh | LASV entry inh | HCV inh
O=C(Nc1ccc(N2CCN(c3ccc(F)cc3)CC2)c(C(=O)O)c1)c1ccccc1F | 10.5 | -1.7% | -1.3% | nt | -0.8%[46.1 µM] | nt
CC(=O)c1ccc(NC(=S)NC(=O)c2c(Cl)c(C)nn2C)cc1 | ? | -11.3% | -17.8% | -8.3% | -0.5% | 12.4%
CCOC(=O)[C@H]1[C@H]2COc3ccc(Cl)cc3[C@@H]2N2C(=O)CN(Cc3ccc(F)cc3)C(=O)[C@@]12C | -3.3 | -22.9% | i | nt | nt | -23.4%
C=CCSc1nc(N)c(C(=O)Nc2ccccc2)cc1C#N | 8.7 | nt | nt | ? | 1.1% | 3.55µM*
CCOC(=O)N1CCc2c(sc3c2C(=O)NC(c2cc(OC)c(OC)c(OC)c2)N3)C1 (stereo not given) | -3.3 | -25.2% | -29.6% | ? | ? | nt
CC(C)N(CCC(=O)c1ccc2ccccc2c1)Cc1ccccc1 | -77.2* | ? | ? | 12.6µM* | 5.17µM* | -26.6%
CCCn1c(SCC(=O)Nc2nnc(CC)s2)nc2c1c(=O)n(C)c(=O)n2C | nt | nt | nt | nt | nt | -15.5%
S=c1[nH]nc(-c2ccccc2)n1Cc1ccccc1 | 23.2 | -9.3% | i | 7.8% | 11.0% | 30.1%
CCOc1ccc(Cl)cc1CSc1n[nH]c(CC)n1 | -34.3 | nt | nt | -2.2% | 4.1% | 11.2µM*
Cc1ccc2nc(N(CCCN(C)C)C(=O)c3cc(-c4cccs4)nc4ccccc34)sc2c1 | 22.6 | nt | nt | nt | nt | 11.2µM*
CC(OC(=O)c1ccc(NC(=O)CC#N)cc1)C(=O)Nc1ccc(Oc2ccccc2)cc1 (stereo not given) | 3.6 | nt | nt | nt | nt | nt
C=CCSc1nc(N)c(C(=O)Nc2ccccc2OC)cc1C(=O)Nc1ccccc1 | 10.0 | 1.0% | -9.7% | -9.1% | -25.2% | -26.9%
CCn1c(SCC(=O)c2ccccc2)nnc1-c1cccc(Cl)c1 | -17.9 | -1.6% | 1.8% | 3.8%[46.1 µM] | -28.9%[46.1 µM] | nt
COc1ccc2cc(CO)c3cc(OC)c(OC)cc3c2c1 | -13.5 | ? | ? | nt | nt | 12.6µM*
Cc1ccn2c(Nc3ccc4c(c3)OCO4)c(-c3ccccn3)nc2c1 | -97.7* | 12.2% | -11.0% | ? | ? | ?
CCCCc1nc2c(c3c1C[C@H](C)OC3)CN(S(=O)(=O)c1ccccc1C(=O)OC)CC2 | nt | nt | nt | 21.6%[14.2 µM] | nt | nt
O=[N+]([O-])c1ccc(N2CCOCC2)c2c1no[n+]2[O-] | -101.4* | 55.0% | ? | nt | nt | nt
Cc1cccc(C(=O)Nc2cccc3c2CCCC3)c1 | -101.5* | -1.5% | -11.9% | 3.3% | 28.2% | 21.1%
Cc1c(C(=O)NCC(C)C)sc2ncnc(NCC3CCCO3)c12 (stereo not given) | nt | -0.9% | -11.4% | nt | nt | nt
COc1ccc(NC(=O)CSc2nc3nc(C)c(Cc4ccccc4)c(C)n3n2)cc1OC | -66.3* | -19.9% | -4.6% | nt | -4.6%[46.1 µM] | nt
COc1cccc(C2C=C(c3ccc(C)cc3)Nc3c(C(=O)Nc4ccc(F)cc4)cnn32)c1OC (stereo not given) | -20.7 | -19.0% | ? | nt | ? | nt
Cc1ccc(CC2C(=O)N(c3ccccc3)C(=O)C2C)cc1 (stereo not given) | -7.0 | -14.4% | -7.9% | 0.0% | 15.0% | 13.4%
COc1ccccc1CNC(=O)CCC1N=C2c3ccccc3N=C(SCc3cccc(Cl)c3)N2C1=O (stereo not given) | -30.6 | ? | 3.98µM* | -3.2%[46.1 µM] | ? | nt
COc1cccc(C(=O)Nc2ccc(C(=O)OCc3cc(=O)n4cc(C)sc4n3)cc2)c1 | ? | -18.3% | i | nt | 11.5%[46.1 µM] | nt
COc1cccc(/C=N/Nc2ccccc2C(=O)O)c1O | -79.8* | nt | nt | nt | nt | 16.4%
SMILES | HCMV antiviral | Vaccinia Venus | Vaccinia mCherry | MARV entry inh | LASV entry inh | HCV inh
O=C(OC(C(=O)Nc1ccc([N+](=O)[O-])cc1Br)c1ccccc1)c1ccccc1 (stereo not given) | -33.0 | -12.0% | -13.7% | 3.55µM* | -2.4% | ?
COc1ccc(NC(=S)Nc2ccc(OCc3ccccc3)cc2)c(OC)c1 | -76.5* | -13.1% | -3.6% | ? | -10.0% | ?
COCCNC(=O)C1(C)CCN(C(=O)c2cccnc2Oc2ccccc2)C1 (stereo not given) | -1.1 | 31.6µM* | 28.2µM* | nt | nt | nt
O=C(c1ccco1)N1N=C2CCCCCC2C1(O)C(F)(F)F (stereo not given) | -65.8* | -12.9% | -5.0% | -14.3%[46.1 µM] | 8.4%[46.1 µM] | 23.9%
COc1ccccc1/C=C(/C(=O)OCC(=O)Nc1ccccc1C)c1ccccc1 | -61.7* | nt | nt | 0.0% | ? | -4.2%
NC(=O)c1ccccc1NC(=O)c1ccc(-c2ccc(Br)cc2)o1 | 11.3 | -11.8% | -9.5% | ? | 17.2%[46.1 µM] | nt
Cc1c(C2=CCN(S(=O)(=O)c3ccc(CC(C)C)cc3)CC2)c2ccccc2n1CC(=O)N1CCCC1 | 9.5 | -17.3% | -9.7% | -20.1%[46.1 µM] | -21.7%[46.1 µM] | nt
CCN(C(=O)Cn1nc(Cc2ccncc2)c2ccccc2c1=O)c1ccc(OC)cc1 | -20.5 | -11.4% | -17.6% | ? | 11.6%[46.1 µM] | nt
O=C1NC(c2cccc3ccccc23)Nc2ccccc21 (stereo not given) | -69.0* | ? | ? | ? | ? | 0.3%
Cc1ccc(NC(=O)COC(=O)c2ccc3c(c2)NC(=O)C2CCCN32)cc1 (stereo not given) | 56.1 | nt | nt | -21.7% | 0.5% | 10µM*
COc1ccccc1-c1ccnc(-n2ncc(C(=O)NC(c3cccnc3)C(F)(F)F)c2C)n1 (stereo not given) | nt | -26.7% | ? | nt | nt | nt
CCN(CC(=O)Nc1cc(Cl)ccc1C)C(=O)CCS(=O)(=O)c1ccc(Cl)cc1 | 20.2 | ? | 11.2µM* | ? | -2.9% | ?
CCC(CC)N=C1NS(=O)(=O)c2cc([N+](=O)[O-])ccc21 | -9.6 | ? | 12.6µM* | -9.2%[46.1 µM] | 2.0%[46.1 µM] | -26.4%
COc1ccc(C(c2nnnn2Cc2ccc(F)cc2)N2CCN(c3ccc(OC)cc3)CC2)cc1 (stereo not given) | 29.9 | -15.8% | nt | ? | 3.16µM* | -22.3%
Cc1ccc2[nH]cc(CCNC(=O)Nc3ccccc3)c2c1 | -30.5 | nt | nt | 2.0% | ? | -19.4%
CC(C)(C)c1cc(/C=C2\NC(=O)NC2=O)cc(C(C)(C)C)c1O | -82.8* | nt | nt | nt | nt | ?
CN(CCC#N)c1ccc(/C=C/c2ccnc3ccccc23)cc1 | nt | -14.3% | -27.4% | nt | nt | nt
CSc1nc(-c2ccc(Cl)cc2)c(C#N)c(=O)[nH]1 | -75.5* | -3.6% | i | 12.3%[46.1 µM] | -16.7% | 3.7%
Fc1ccccc1Cn1c2[n+](c3ccc(C(F)(F)F)cc31)CCCCC2 | -67.6* | -17.2% | i | -4.7%[46.1 µM] | -11.4%[46.1 µM] | -15.1%
